SMILES strings stand for the structures. Active and inactive are the calls of the source. How the source made its calls: active means hit-call score of the fitted dose curve at least 0.9, where 1 is the maximum; inactive means score below 0.9.

The nature of assay [1]: ATG_CRE_CIS: Attagene CIS-FACTORIAL HepG2 Assay for human cAMP Responsive Element (CRE) binding protein 3 (AID 2282926). The following applies: HepG2 CRE cis-reporter, Attagene multiplexed mRNA; actives raise or lower the signal. The procedure, abridged:
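Transfected HepG2 were treated for 24 hours, then RNA was extracted and reporter cDNA amplified with sequence-specific primers. Labelled fragments were separated by capillary electrophoresis, and the CRE signal was fitted bidirectionally with DMSO as baseline.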

Assay [2] concerns the target CCAAT/enhancer-binding protein beta (Homo sapiens) (UniProt P17676). The experiment in a line: ATG_C_EBP_CIS: Attagene CIS-FACTORIAL HepG2 Assay for human CCAAT/Enhancer Binding Protein (C/EBP) beta (AID 2282927). The following applies: HepG2 Attagene cis-factorial transcription factor reporter; actives raise or lower the signal. The gist of the method: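 HepG2, transient MRTU transfection, 24 h treatment. RT-PCR plus CE fluorescence; DMSO negative control, bidirectional fit.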

Assay [3] can be described thus: ATG_CMV_CIS: Attagene CIS-FACTORIAL HepG2 Assay for human CMV (Internal Marker) (AID 2282928).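 Further: endpoint acts as a background internal control marker rather than a target.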 The conditions noted are these: HepG2 CMV promoter reporter, transcription factor profiling; actives raise or lower the signal. The procedure, abridged:
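Endogenous transcription factor activity read in HepG2 via transfected cis-promoter reporter units. After 24 h dosing, reporter mRNA measured by RT-PCR/capillary electrophoresis; gain or loss of signal fit relative to DMSO.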

A short description of assay [4]: ATG_DR4_LXR_CIS: Attagene CIS-FACTORIAL HepG2 Assay for human Liver X Receptor (LXR), DR4 submotif (AID 2282929). The following applies: HepG2 Attagene DR4 cis-reporter, mRNA transcription; actives raise or lower the signal. The gist of the method:
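DR4 cis-reporter in HepG2, 24 h exposure. Detection: RT-PCR, 6-FAM labelling, CE fragment analysis. Endpoint fitted bidirectionally, DMSO = baseline.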

In assay [5] the target is Aryl hydrocarbon receptor (Homo sapiens) (UniProt P35869). Put plainly: ATG_Ahr_CIS: Attagene CIS-FACTORIAL HepG2 Assay for human Aryl Hydrocarbon Receptor (Ahr) (AID 2282930). The following applies: HepG2 AhR cis-factorial reporter transcription; actives raise or lower the signal. The procedure, abridged:
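Endogenous factor activity is tracked through cis-promoter reporter units transfected into HepG2 cells. Transcript levels at 24 h are read by fluorescent RT-PCR and capillary electrophoresis, with activity in either direction scored relative to DMSO.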

Assay [6] in a line: ATG_AP_1_CIS: Attagene CIS-FACTORIAL HepG2 Assay for human Activator Protein 1 (AP-1) (AID 2282931). The conditions noted are these: HepG2 Attagene cis-factorial AP-1 reporter mRNA; actives raise or lower the signal. The gist of the method: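 Cis-regulated reporter units transiently expressed in HepG2 report endogenous transcription-factor activity. Signal: reporter mRNA at 24 h, via RT-PCR and fluorescent capillary electrophoresis. Endpoint derived by bidirectional fitting, DMSO as negative control.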

Assay [7] can be described thus: ATG_AP_2_CIS: Attagene CIS-FACTORIAL HepG2 Assay for human Activator Protein 2 (AP-2) (AID 2282932). The conditions noted are these: HepG2 AP-2 cis-reporter, Attagene transcription factor profiling; actives raise or lower the signal. The procedure, abridged:
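Multiplexed mRNA reporter assay in HepG2: cis-regulated units report endogenous factor activity after 24 h treatment. Fluorescence from capillary electrophoresis of RT-PCR products gives the signal, with DMSO as baseline.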

Assay [8] can be described thus: ATG_BRE_CIS: Attagene CIS-FACTORIAL HepG2 Assay for human Bone Morphogenetic Protein (BMP) Response Element (BRE) (AID 2282933). The following applies: HepG2 BMP response element reporter, Attagene transcription factor profiling; actives raise or lower the signal. The procedure, abridged: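 HepG2 cells transiently transfected with CIS reporter units (endogenous TF activity, BMP response element), dosed 24 h. Reporter mRNA quantified by RT-PCR, fluorescent labelling and capillary electrophoresis; bidirectional fit vs DMSO baseline.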

Assay [9] has as its target Retinoic acid receptor alpha (Homo sapiens) (UniProt P10276). The experiment in a line: ATG_DR5_RAR_CIS: Attagene CIS-FACTORIAL HepG2 Assay for human Retinoic Acid Receptor Alpha (RARE), DR5 submotif (AID 2282934).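 On AC50: reporter responds to endogenous RAR alpha beta and gamma in HepG2 not RARA alone.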 The conditions noted are these: HepG2 Attagene cis-factorial RARE DR5 reporter, mRNA; actives raise or lower the signal. The procedure, abridged: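 After 24 h of chemical exposure, transiently transfected HepG2 cells were lysed for total RNA; the DR5-regulated reporter transcript was quantified via RT-PCR and capillary electrophoresis, with activity fitted bidirectionally against DMSO.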

In assay [10] the target is Transcription factor E2F1 (Homo sapiens) (UniProt Q01094). Put plainly: ATG_E2F_CIS: Attagene CIS-FACTORIAL HepG2 Assay for human E2F Transcription Factor 1 (AID 2282935). The following applies: HepG2 Attagene cis-reporter, E2F reporter RNA transcripts; actives raise or lower the signal. The gist of the method:
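Measures reporter transcript levels via RT-PCR with capillary electrophoresis detection in HepG2 cells harboring cis-regulated reporter units; 24 h post-dose; bidirectional curve fitting with DMSO as baseline.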

Assay [11] in a line: ATG_E_Box_CIS: Attagene CIS-FACTORIAL HepG2 Assay for human Enhancer Box (E-box) (AID 2282936). The following applies: HepG2 E-box cis-reporter transcription, actives raise or lower the signal. The procedure, abridged:
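First, HepG2 cells receive multiple cis-regulated reporter constructs by transient transfection. Next, chemicals are applied for 24 h. Finally, reporter mRNA is quantified via RT-PCR and capillary electrophoresis, with DMSO as baseline.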

A short description of assay [12]: ATG_M_61_CIS: Attagene CIS-FACTORIAL HepG2 Assay for M61 Transcription Factor (Internal Marker) (AID 2282937). The conditions noted are these: HepG2 Attagene CIS-FACTORIAL M61 internal marker reporter; actives raise or lower the signal. The procedure, abridged: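 Background-control endpoint: HepG2 cells with cis-regulated reporter constructs, 24 h exposure, reporter mRNA detected via fluorescent primer extension and capillary electrophoresis; values from bidirectional fitting with DMSO baseline.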

Assay [13] in a line: ATG_EGR_CIS: Attagene CIS-FACTORIAL HepG2 Assay for human Early Growth Response 1 (EGR1) (AID 2282938). The following applies: HepG2 Attagene CIS-FACTORIAL EGR reporter mRNA; actives raise or lower the signal. The procedure, abridged: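 Endpoint derived by bidirectional fitting versus DMSO vehicle. Method: cis-promoter reporter units transfected into HepG2, 24 h dosing, RNA isolation, RT-PCR with 6-FAM primer extension and HpaI digestion, then capillary electrophoresis fluorescence detection.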

Transcription factor E2F1 (Homo sapiens), sequence (Q01094 whole entry, looked up): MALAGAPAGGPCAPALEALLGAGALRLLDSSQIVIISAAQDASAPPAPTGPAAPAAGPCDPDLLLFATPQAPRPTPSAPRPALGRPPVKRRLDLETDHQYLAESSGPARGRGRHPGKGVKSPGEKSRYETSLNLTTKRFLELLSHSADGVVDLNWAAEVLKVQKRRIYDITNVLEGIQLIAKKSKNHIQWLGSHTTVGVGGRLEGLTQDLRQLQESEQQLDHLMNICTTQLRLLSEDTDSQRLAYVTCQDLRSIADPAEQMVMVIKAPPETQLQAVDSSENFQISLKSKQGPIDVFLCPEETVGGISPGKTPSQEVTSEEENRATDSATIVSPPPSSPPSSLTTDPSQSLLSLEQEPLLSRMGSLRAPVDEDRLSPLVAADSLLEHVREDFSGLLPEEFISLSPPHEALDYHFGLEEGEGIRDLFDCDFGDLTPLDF
Aryl hydrocarbon receptor (Homo sapiens), sequence (P35869 whole entry, looked up): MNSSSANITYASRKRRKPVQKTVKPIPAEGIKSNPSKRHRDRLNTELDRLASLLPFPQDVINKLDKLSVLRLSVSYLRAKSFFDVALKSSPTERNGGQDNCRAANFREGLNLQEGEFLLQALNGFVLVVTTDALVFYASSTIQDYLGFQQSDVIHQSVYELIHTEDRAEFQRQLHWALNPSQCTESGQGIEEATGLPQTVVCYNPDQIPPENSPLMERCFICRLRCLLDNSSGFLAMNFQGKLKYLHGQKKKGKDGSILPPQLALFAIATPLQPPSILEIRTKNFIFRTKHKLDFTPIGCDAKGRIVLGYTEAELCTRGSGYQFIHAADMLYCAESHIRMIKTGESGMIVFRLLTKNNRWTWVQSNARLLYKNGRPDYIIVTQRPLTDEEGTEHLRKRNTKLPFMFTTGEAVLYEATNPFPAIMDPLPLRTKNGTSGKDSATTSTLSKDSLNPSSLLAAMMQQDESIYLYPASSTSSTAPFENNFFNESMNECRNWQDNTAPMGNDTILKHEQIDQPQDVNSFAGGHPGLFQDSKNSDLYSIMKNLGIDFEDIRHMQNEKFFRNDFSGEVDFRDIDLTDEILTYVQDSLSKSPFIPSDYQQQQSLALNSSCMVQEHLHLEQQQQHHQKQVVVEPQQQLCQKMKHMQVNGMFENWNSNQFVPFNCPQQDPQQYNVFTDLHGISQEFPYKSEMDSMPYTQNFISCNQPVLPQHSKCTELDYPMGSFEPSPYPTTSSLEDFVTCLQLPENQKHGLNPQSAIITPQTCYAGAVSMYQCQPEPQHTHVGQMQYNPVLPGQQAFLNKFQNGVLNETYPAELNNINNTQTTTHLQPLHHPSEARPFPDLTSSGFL
Retinoic acid receptor alpha (Homo sapiens), sequence (P10276 whole entry, looked up): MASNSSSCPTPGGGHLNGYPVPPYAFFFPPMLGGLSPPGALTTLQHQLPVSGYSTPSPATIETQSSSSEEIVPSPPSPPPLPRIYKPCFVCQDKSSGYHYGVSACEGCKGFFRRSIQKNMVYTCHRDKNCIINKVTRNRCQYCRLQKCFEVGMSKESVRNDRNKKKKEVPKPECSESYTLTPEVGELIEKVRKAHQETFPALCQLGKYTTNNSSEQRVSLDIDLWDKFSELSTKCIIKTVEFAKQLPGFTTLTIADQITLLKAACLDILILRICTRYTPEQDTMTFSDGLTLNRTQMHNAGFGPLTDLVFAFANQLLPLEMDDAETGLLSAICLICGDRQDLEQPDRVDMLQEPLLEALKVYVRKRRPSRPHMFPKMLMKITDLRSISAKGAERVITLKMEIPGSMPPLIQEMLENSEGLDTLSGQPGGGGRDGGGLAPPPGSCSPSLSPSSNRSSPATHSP
CCAAT/enhancer-binding protein beta (Homo sapiens), sequence (P17676 whole entry, looked up): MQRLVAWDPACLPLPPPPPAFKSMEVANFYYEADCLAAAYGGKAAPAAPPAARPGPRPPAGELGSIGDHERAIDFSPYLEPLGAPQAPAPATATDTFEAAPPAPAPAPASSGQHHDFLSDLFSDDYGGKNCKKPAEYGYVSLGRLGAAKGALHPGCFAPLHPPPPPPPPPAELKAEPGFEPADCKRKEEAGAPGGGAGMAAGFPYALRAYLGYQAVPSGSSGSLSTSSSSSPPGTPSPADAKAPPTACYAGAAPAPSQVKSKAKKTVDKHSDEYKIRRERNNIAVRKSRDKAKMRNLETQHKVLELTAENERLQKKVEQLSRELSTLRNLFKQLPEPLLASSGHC

As for `NNCCO`, the call in assay [1], in [2], in [3], in assay [4], in assay [6] and in [7] was inactive. For the same compound, the compound was classed as inactive in assay [8], in assay [9], in assay [10], in [11], in assay [12] and in [13]. Further, in [5], the AC50 is 25.7 µM (active).
With `C#CCO`, the call in assay [1], in assay [2], in assay [3], in [4], in assay [5] and in assay [6] was inactive. Further, the result in assay [7], in [8], in [9], in assay [10], in assay [11] and in assay [12] was inactive. Besides, the call in assay [13] was inactive.
Turning to `Cc1cc(SCc2sc(-c3ccc(C(F)(F)F)c(F)c3)nc2C)ccc1OCC(=O)O`, the compound was called inactive in assay [1], in [2], in [3], in assay [5], in assay [6] and in [8]. The call in assay [9], in assay [10], in assay [11] and in assay [12] was inactive. The concentration at half-maximal activity (AC50) is 23.8 µM (active) in assay [4], 51.2 µM (active) in assay [7] and 26.3 µM (active) in assay [13].
Regarding `CCOC(=O)CC(=O)CCl`, the concentration at half-maximal activity (AC50) in [1] was 176 µM (active); in assay [2] it was 183 µM (active); in assay [3], 65.7 µM (active); in assay [4] it was 61.6 µM (active); in assay [6], 75.2 µM (active); in assay [7], 44 µM (active). The concentration at half-maximal activity (AC50) in assay [11] was 128 µM (active); in [13], 32.2 µM (active). For the same compound, the call in assay [5], in assay [8], in [9], in [10] and in assay [12] was inactive.
For `Oc1ccc(Cc2ccc(O)cc2)cc1`, the compound was classed as inactive in assay [1], in [2], in [4], in assay [5], in assay [6] and in assay [7]. Besides, the compound was called inactive in [8], in assay [9], in [10], in [11], in assay [12] and in [13]. Further, the AC50 in assay [3] was 77.1 µM (active).
As to `CC[N+](CC)(CC)CC`, the call in [1], in [2], in assay [3], in assay [4], in assay [5] and in [6] was inactive. Also, the call in [7], in assay [8], in [9], in assay [10], in [11] and in assay [12] was inactive. For the same compound, the result in assay [13] was inactive.
For `O=NN1CCCCCCC1`, the call in assay [1], in assay [2], in assay [3], in assay [4], in assay [5] and in assay [6] was inactive. The call in assay [7], in assay [8], in [9], in [11], in [12] and in assay [13] was inactive.
As for `Nc1ncn[nH]1`, the compound was classed as inactive in assay [1], in assay [2], in assay [3], in assay [4], in [5] and in [6]. Also, the call in [7], in assay [8], in assay [9], in [10], in assay [11] and in assay [12] was inactive. In addition, the outcome in assay [13] was inactive.
For `O=C(CCl)Nc1ccccc1`, the AC50 in assay [1] was 13.2 µM (active); in assay [4] it was 76 µM (active); in assay [7], 44 µM (active); in [8], 5.35 µM (active); in assay [11] it was 73.5 µM (active); in [13], 44.4 µM (active). For the same compound, the outcome in [2], in assay [3], in [5], in [6], in assay [9] and in assay [12] was inactive.
With `CCOP(=S)(OCC)OP(=S)(OCC)OCC`, the compound was classed as inactive in [1], in assay [2], in assay [3], in assay [5], in [6] and in assay [7]. Moreover, the result in assay [8], in assay [9], in [10], in [11], in assay [12] and in [13] was inactive. In addition, the AC50 in assay [4] is 29.5 µM (active).
For the compound `N#CCCC(Br)(C#N)CBr` (configuration not stated), the half-maximal activity concentration (AC50) is 53.5 µM (active) in assay [1]; 62.1 µM (active) in assay [3]; 33.4 µM (active) in assay [5]; 49.9 µM (active) in assay [7]; 55.3 µM (active) in [9]; 45.3 µM (active) in [13]. Further, the outcome in assay [2], in assay [4], in [6], in assay [8], in assay [10] and in assay [12] was inactive.
In the case of `Cc1ccc(CCl)cc1`, the result in assay [1], in [2], in assay [3], in assay [4], in [5] and in assay [6] was inactive. In addition, the result in assay [7], in [8], in [9], in assay [10], in [12] and in assay [13] was inactive.

Values taken from PubChem BioAssay (EPA / NIEHS).
